Source: PubChem BioAssay
D1 agonist = agonists of human D1 dopamine receptor; actives 1% (n = 360,000); AID 504660; P21728; activation, % at 2 µM; HEK293 T-REx D1 cells, calcium flux, agonist mode; further: 0% is about no effect
Target sequence (P21728 whole entry, looked up): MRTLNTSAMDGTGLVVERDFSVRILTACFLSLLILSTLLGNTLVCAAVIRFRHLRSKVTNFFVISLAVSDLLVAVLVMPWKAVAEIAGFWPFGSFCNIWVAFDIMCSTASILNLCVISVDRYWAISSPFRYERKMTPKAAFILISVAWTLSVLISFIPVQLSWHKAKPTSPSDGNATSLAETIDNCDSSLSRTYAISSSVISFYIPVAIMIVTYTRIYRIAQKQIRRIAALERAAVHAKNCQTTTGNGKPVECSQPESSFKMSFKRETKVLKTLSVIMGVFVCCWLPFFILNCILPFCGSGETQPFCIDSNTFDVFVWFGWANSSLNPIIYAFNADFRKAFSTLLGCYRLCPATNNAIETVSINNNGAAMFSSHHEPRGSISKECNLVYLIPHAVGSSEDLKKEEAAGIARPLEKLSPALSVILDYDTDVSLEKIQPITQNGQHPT
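Tetracycline-induced HEK293 TREx D1 cells, force-coupled to calcium signalling, were dye-loaded with a no-wash calcium kit. Compound was pin-added after a 10 s baseline. Fluorescence was read kinetically at 1 cycle/s for 180 s, with calcium rises flagged as agonism.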
D1 PAM = enhances dopamine response at the human D1 receptor; HEK293 TREx D1 cells, calcium flux, dopamine EC20 potentiation; actives 0.036% (n = 360,000); potentiation, % at 10 µM; in the data active means potentiation above about 30%; further: 0% is about no effect
TRHR ag = agonists of human TRH receptor. TRHR cells, calcium flux fluo-8, FDSS agonist mode. actives 0.18% (n = 360,000). AID 493084. activation, % at 2 µM; further: 0% is about no effect
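Read-out: compound-evoked intracellular calcium rise in TRHR cells, fluo-8 dye, kinetic FDSS fluorescence at 1 s/cycle following a 10-cycle baseline. Cells cultured overnight before dye loading (30 min–1.5 h, RT).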
TRHR PAM = allosterically enhances the human TRH receptor; TRHR cells, fluo-8 calcium fluorescence, EC20 TRH enhancement; enhancement, % at 2 µM; actives 0.66% (n = 360,000); in the data active means enhancement above about 30%; further: 0% is about no effect
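Enhancer read-out: after compound pinning and an initial kinetic agonist-mode read, an EC20 of TRH (10 nM final) was injected and fluo-8 calcium signal (Ex 480/Em 530) followed at 1 s/cycle for 100 cycles in TRHR-expressing cells.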
D1 antag = antagonists of human D1 dopamine receptor. P21728. AID 504652. activity change, negative = inhibition, % at 10 µM. HEK293 TREx D1 cells, calcium flux, dopamine EC80; hits give low values. actives 3.2% (n = 360,000); in the data active means activity change below about -30%; further: on the % scale 0 is the no-effect control and ±100 the full control effect
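Inducible Hek293 Trex D1 cells (tetracycline, overnight, 30 C). Calcium dye 30–90 min RT. Antagonist mode: EC80 dopamine added after 180 s compound read.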
Numbers without * were called inactive; ! = a repeat was not active. Only some compounds are listed: those with a hit (about 4.6% of all), similar ones and a draw of the others. Unless noted, no stated cut-off is given here; in the data, active means activation above about 30%; inactive means the rest.

SMILES | D1 agonist | D1 PAM | TRHR ag | TRHR PAM | D1 antag
Cc1ccc(Nc2ncnc3onc(C)c23)cc1Cl | 2 | 3 | 1 | 11 | 7
Cc1ccc2occ(CC(=O)N(Cc3ccc(N(C)C)cc3)C3CCS(=O)(=O)C3)c2c1 (stereo unspecified) | 1 | 2 | -1 | 2 | -43*
CCOc1cc(C(=O)Nc2ccc3oc(-c4ccc(F)cc4Cl)nc3c2)cc(OCC)c1OCC | 1 | -2 | 0 | -7 | -9
O=C(COC(=O)/C=C/c1cccs1)Nc1ccc2ccccc2c1 | 1 | -3 | 1 | 3 | -35*
CCOc1ccc(-c2nn(-c3ccccc3)cc2C2NC(=O)NC(C)=C2C(=O)OC(C)C)cc1C (stereo unspecified) | 23 | 6 | 2 | 2 | -36*
Cc1ccc(OCc2nc(-c3ccc(C(=O)N4CCN(c5ccc(Cl)cc5)CC4)cc3)oc2C)cc1 | 1 | -2 | 0 | 7 | 7
COc1ccc(-c2nc3ccccc3nc2-c2ccc(OC)c(OC)c2)cc1OC | 5 | -3 | 0 | 20 | 9
O=C(NCCc1ccc(Cl)cc1)C1CCN(Cc2cc3ccccc3n2Cc2ccccc2)CC1 | 8 | 2 | 1 | -5 | 16
CC1CN(c2ccc([N+](=O)[O-])c(NCCOc3ccccc3)c2)CC(C)N1 (stereo unspecified) | 17 | -10 | 2 | 3 | -15
CCc1ccc(NC(=O)c2ccc3c(c2)N(Cc2ccc(C)cc2)CCS3)cc1 | 2 | -2 | 1 | -1 | 19
CCC(C(=O)Nc1ccc(C(C)=O)cc1)n1c(C)c2cnn(-c3ccccc3)c(=O)c2c1C (stereo unspecified) | 51* | -2 | 6 | -3 | -4
O=C(CCS(=O)(=O)c1cc2c(cc1Cl)NC(=O)CO2)NCc1ccc(Cl)cc1 | 0 | -1 | 0 | -5 | 4
Nc1c(C(=O)Nc2ccccc2)nnn1Cc1ccc(F)cc1Cl | 88* | 2 | 16 | 0 | -31*
CCOC(=O)c1ccc(NC(=O)CSc2c3c(nc4cc(Cl)ccc24)CCCC3)cc1 | 1 | 0 | 1 | -1 | 14
Cc1ccc(N2CC(C(=O)N3CCc4ccccc43)CC2=O)cc1 (stereo unspecified) | -1 | -3 | -1 | 0 | -13
Cc1cc(Br)ccc1NC(=O)C1C2CCC(O2)C1C(=O)O (stereo unspecified) | 1 | -9 | 1 | 11 | -16
CCN(CC)S(=O)(=O)c1cccc(-c2nnc(SCCCC(=O)c3ccccc3)o2)c1 | 17 | 4 | 1 | 7 | 18
COc1cc(NC(=O)Cn2c(=O)n(Cc3ccccc3OC)c(=O)c3cccnc32)cc(OC)c1 | 9 | -2 | 0 | 1 | 18
NC1=NC(=Nc2ccccc2)c2ccccc21 | 0 | -8 | 0 | 5 | 4
Cc1ccc(S(=O)c2ccc(NC(=O)C3CC3)cc2C#N)cc1 (stereo unspecified) | 25 | -9 | 1 | 0 | -31*
Cn1cc(/C=N/n2cnc3scc(-c4ccccc4)c3c2=O)c2ccccc21 | 3 | -6 | 1 | 0 | -44*
Nc1nc(-c2ccccc2)nn1C(=O)c1ccco1 | 3 | -6 | 0 | -4 | -34*
Cc1cc(C)c(NC(=O)C2CCN(c3nnc(C)c4c(C)n(-c5ccccc5)nc34)CC2)c(C)c1 | 0 | 1 | 0 | 1 | 8
CC(C)c1ccc(NC(=O)CSC2=Nc3ccccc3C3=NC(CC(=O)NC4CCCCC4)C(=O)N23)cc1 (stereo unspecified) | 0 | 0 | 0 | -7 | 3
O=C(Nc1ccc(Cl)c(Cl)c1)c1cc(S(=O)(=O)N2CCN(c3cccc(Cl)c3)CC2)ccc1F | 4 | 0 | 1 | 3 | 17
SMILES | D1 agonist | D1 PAM | TRHR ag | TRHR PAM | D1 antag
O=C(Nc1ccc2nc(SCC(=O)N3CCOCC3)sc2c1)c1ccccc1Cl | 0 | -1 | 0 | -7 | -5
CCN(C(=O)Cn1nc(Cc2ccncc2)c2ccccc2c1=O)c1cccc(Cl)c1 | 0 | -2 | -1 | 0 | -83*
O=C(c1cccc(C(F)(F)F)c1)N1CCCCCC1 | 2 | -6 | 1 | 16 | -56*
COc1ccc(NC(=O)c2sc3nc(Cc4ccccc4)cc(C(F)(F)F)c3c2N)cc1OC | 12 | 6 | 3 | 32* | -5
Cc1ccc(NC(=O)N2CCC(c3nc4c(nnn4Cc4cccc(Cl)c4)c(=O)[nH]3)CC2)cc1 | 4 | -8 | 1 | 2 | -47*
Cc1cccc(OCc2nc(CC(=O)Nc3ccc(Cl)cc3)cs2)c1 | 5 | 0 | 0 | 1 | -12
CC(C)NC(=O)CSc1nnc(-c2ccco2)n1N | -2 | -7 | 0 | -8 | -67*
CCOC(=O)c1ccc(NC(=O)CSc2nccn2-c2ccc(OCC)cc2)cc1 | 6 | -3 | 0 | -4 | -19
c1ccc(CCCCN2CCN=C2Nc2ccccc2)cc1 | 5 | 1 | 0 | 32* | 3
COc1ccc(C2C=C(c3cccs3)Nc3nc(CCCO)nn32)cc1 (stereo unspecified) | 64* | 7 | 99* | 0 | 8
CCOC(=O)c1c(C)[nH]c(C)c1S(=O)(=O)N(C)CC(=O)NCc1cccc(Br)c1 | 1 | -2 | 0 | -5 | -36*!
NC(=O)/C(N=Nc1ccccc1)=N/Nc1ccccc1 | 1 | -13 | 0 | -2 | -55*
COc1ccc(C(=O)NCCCn2ccnc2)cc1 | 2 | 4 | 0 | 17 | 3
COc1ccc(-n2ccn(CC(=O)Nc3ccccc3C(F)(F)F)c(=O)c2=O)cc1OC | -1 | -1 | 0 | -2 | 13
Cc1ccc2[nH]c3c(N4CCN(Cc5ccccc5)CC4)ncnc3c2c1 | 5 | 3 | 1 | -1 | -37*
Cc1cc(CNC(=O)COc2ccc(F)cc2)c2ccccc2n1 | 9 | -10 | -1 | -1 | 12
O=C1CCSC2(C(=O)N(Cc3ccccc3)c3ccccc32)N1c1ccccc1 (stereo unspecified) | 4 | 7 | -1 | -3 | 4
COc1ccc(CNC(=O)[C@@H](NC(=O)C2CCN(S(=O)(=O)c3ccc(C)cc3)CC2)C(C)C)cc1OC | 0 | 4 | -1 | -7 | -33*
CCn1c(CNC(=O)Cc2ccc(OC)cc2)nnc1SCC(=O)NC1CCCCC1 | 0 | -5 | 0 | -3 | -39*
CCN(CC)c1ccc(S(=O)(=O)N2CCOCC2)cc1NC(=O)CN1C(=O)NC2(CCCC2)C1=O | 1 | -6 | 0 | -9 | -10
Cc1nn(-c2ccc(F)cc2)c2nc(N)c(C#N)c(-c3ccc(O)c(O)c3)c12 | 0 | -9 | 1 | -8 | -46*
